FBPA coupling cs = qHTS Assay for Inhibitors of Fructose-1,6-bisphosphate Aldolase from Giardia Lamblia: Coupling assay counterscreen; 290,000 compounds, 0.67% hits; activity change, negative = inhibition, % at 58.2 µM, hits read low; AID 2472, 2010; coupling enzyme system counterscreen, AmpLite Red fluorescence; in the data active = activity change below about -30%
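Counterscreen lacking aldolase: glyceraldehyde-3-phosphate coupling-enzyme reagent preincubated 10 min at RT with compound (at 57.5 uM final), then substrate/coupling system with AmpLite Red added; fluorescence read at 525/598 nm after 20 min RT.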
JMJD2E inh = qHTS Assay for Inhibitors of Human Jumonji Domain Containing 2E (JMJD2E) | Potency, µM (series often up to 57.1 µM), for inactives: at the highest dose activity change, negative = inhibition, most hits filed as inhibitors | JMJD2E catalytic domain, FDH-coupled NADH fluorescence (FDH is formaldehyde dehydrogenase) | 230,000 compounds, 1.6% hits | Lysine-specific demethylase 4E (Homo sapiens), B2RXH2; active = well fitted inhibition curve with a large enough effect, not every such curve was filed as active; inconclusive = small, poorly fitted or top-dose-only effect, or another doubt; inactive = no such curve, though single readings can be large or run the other way;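 note: potency is the fitted concentration of half-maximal effect; 0% = wells with enzyme and -100% = buffer wells without enzyme; nearly all actives have a fitted effect of over 50% in size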
Target sequence (B2RXH2 1-337 limits assumed): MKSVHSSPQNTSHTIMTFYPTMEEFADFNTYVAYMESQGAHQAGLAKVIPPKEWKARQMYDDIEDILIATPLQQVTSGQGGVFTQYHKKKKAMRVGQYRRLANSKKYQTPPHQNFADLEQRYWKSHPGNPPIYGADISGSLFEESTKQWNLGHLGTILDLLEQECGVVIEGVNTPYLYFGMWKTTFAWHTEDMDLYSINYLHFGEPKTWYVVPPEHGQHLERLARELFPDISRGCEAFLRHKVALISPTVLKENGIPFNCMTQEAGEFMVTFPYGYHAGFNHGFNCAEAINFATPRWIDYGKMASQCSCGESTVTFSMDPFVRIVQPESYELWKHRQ
Tau FP inhib = qHTS for Inhibitors of Tau Fibril Formation, Fluorescence Polarization | Microtubule-associated protein tau (Homo sapiens), P10636 | K18 P301L tau heparin fibrillization, Alexa594 FP, 6 h | Potency, µM (doses to about 57.7 µM), inactives show at the highest dose activity, negative = inhibition, actives largely listed as inhibitors | 280,000 compounds, 0.39% hits; note: potency is the fitted concentration of half-maximal effect; nearly all actives have a fitted effect of over 55% in size
Target sequence (P10636 561-689 P618L limits assumed): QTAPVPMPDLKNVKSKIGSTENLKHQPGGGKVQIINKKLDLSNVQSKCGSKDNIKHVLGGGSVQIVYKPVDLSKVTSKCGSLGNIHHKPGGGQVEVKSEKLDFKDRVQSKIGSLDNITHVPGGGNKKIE
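K18 P301L tau (15 uM unlabeled/0.24 uM Alexa 594-labeled, final) + compound + heparin 20 uM final; 100 mM NaOAc pH 7; 6 hr 37 C; ThT 30 uM final added, 1 hr RT; FP ex 555/em 632 nm.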
Tau fibril ThT = qHTS for Inhibitors of Tau Fibril Formation, Thioflavin T Binding; Microtubule-associated protein tau (Homo sapiens), P10636; recombinant tau K18 P301L, heparin-induced fibrillization, ThT fluorescence; Potency, µM (top dose mostly 57.4 µM), inactives show at the highest dose activity, negative = inhibition, hits mostly inhibitors; 270,000 compounds, 2.1% hits; AID 1460, 2008; note: potency is the fitted concentration of half-maximal effect; nearly all actives have a fitted effect of over 55% in size
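Heparin-induced fibrillization of the P301L-mutant K18 repeat-domain fragment of human tau was followed by ThT binding in quantitative high-throughput format.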
Tau fluor counter = Counterscreen qHTS for Inhibitors of Tau Fibril Formation, Fluorescence Polarization; 280,000 compounds, 0.93% hits; Potency, µM (series often up to 57.7 µM), inactives show top-dose activity change, negative = decrease; tau K18 P301L (four-repeat tau fragment) Alexa594 fluorescence, heparin fibrillization; note: potency is the fitted concentration of half-maximal effect; nearly all actives have a fitted effect of over 55% in size
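Human K18 P301L tau (15 uM unlabeled plus 0.24 uM Alexa 594-labeled, final) in 100 mM sodium acetate pH 7 was mixed with compound and 20 uM heparin and incubated 6 hr at 37 C.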
* marks the source's active call; other numbers are inactive results; ? = inconclusive; · = no result shown; [ ] = remark or other dose. Only some compounds are listed: those with a hit (about 3% of all), similar ones and a draw of the others. Unless noted, calls come from the whole dose curve; as a rule, active = well fitted curve in the direction sought with a large enough effect; inconclusive = small, poorly fitted or top-dose-only effect, or another doubt; inactive = no such curve, though single readings can be large; an effect the other way counts as inactive or inconclusive. Unless noted, % is set by controls: 0 for no effect and ±100 for the full control effect.

SMILES	FBPA coupling cs	JMJD2E inh	Tau FP inhib	Tau fibril ThT	Tau fluor counter
COc1cc(SSc2cc(OC)cc([N+](=O)[O-])c2N)c(N)c([N+](=O)[O-])c1	-30.2*	2.51µM*	?	·	?
NC(=O)C1(N2CCCCC2)CCN(C(=S)NCCc2ccccc2)CC1	-1.2	0.5%	5.2%	0.2%	-3.8%
CCOc1cc(/C=N/Nc2nc(-c3cccc(S(=O)(=O)N4CCCC4)c3)cs2)ccc1O	0.1	7.9%	14.3%	?	10µM*[quencher]
COc1ccc(Br)cc1C1CC(=O)N2CN(Cc3ccccc3)CSC2=C1C#N (configuration not stated)	-6.4	-19.5%	?	28.2µM*	-20.5%
Cc1cc2oc(=O)cc(-c3ccccc3)c2c(C)c1-c1ccoc1	4.4	·	4.5%[81.3 µM]	-17.0%[81.4 µM]	-3.6%[81.3 µM]
O=c1c(OC2OC(CO)C(O)C(O)C2O)c(-c2ccc(O)c(O)c2)oc2cc(O)cc(O)c12 (configuration not stated)	0.8	8.91µM*	4.4%	-18.1%	-9.4%
Cc1cc(N=Nc2c(O)c3ccccc3[nH]c2=O)ccc1N=Nc1ccc(C(=O)N(C)C)cc1	0.8	-10.2%	-8.5%	2.24µM*	?
O=C(O)Cc1c(Cl)ccc(Cl)c1Cl	3.7	·	·	·	·
CN1CCN(c2ncc3nc(-c4cccc(C#N)c4)c(=O)n(Cc4ccc(F)cc4)c3n2)CC1	1.0	·	·	·	·
CSc1nnc(NC(=O)c2cc(=O)c3cc(C)c(C)cc3o2)s1	·	·	2.3%	?	-5.4%
CN(C)c1ccc(C(=O)OCC(=O)N2CCOCC2)cc1	1.0	-14.5%	7.3%	1.3%	-2.8%
NC(=O)c1ccsc1N	-11.2	-7.9%	31.6µM*	20µM*	-24.9%
COc1cccc(CNc2ccc3c(c2)nc(C)n3C)c1OC	0.3	·	·	·	·
COC(=O)c1ccc(-c2ccc(/C=N/NC(=O)Cc3nnc(N)s3)o2)cc1	-4.0	?	6.4%	7.94µM*	-16.3%
CCOc1ccc2nc(N=NC3=C(O)CC(C)(C)CC3=O)sc2c1	-2.7	22.4µM*	-8.3%	14.1µM*	-22.9%
O=c1cc(-c2c(F)c(F)c(F)c(F)c2F)oc2c(F)c(F)c(F)c(F)c12	0.0	1.4%	?	14.1µM*	?
CCOC(=O)c1c(C)sc(-c2c(-c3ccc(OC)c(F)c3)[nH]c3[nH]c(=O)[nH]c(=O)c23)c1O	·	·	5.8%	-0.4%	3.55µM*[quencher]
O=C1C(Cl)=C(N2CCCCC2)C(=O)C(Cl)=C1c1cnc(N2CCCCC2)s1	-46.3*	14.1µM*	22.4µM*	15.8µM*	?
CC(=O)OCCN1C(=O)c2c(C)nc3ccc(S(=O)(=O)N4CCOCC4)cc3c2C1=O	-1.0	·	·	·	·
CC(=O)N1CCN(c2ncnc3sc(-c4ccccc4)cc23)CC1	0.1	?	-1.0%	-9.2%	-11.1%
O=C(/C=C/c1cccc([N+](=O)[O-])c1)NC(=S)Nc1cccc(NC(=O)c2ccccc2Cl)c1	-4.5	1.4%	-2.0%	?	?
CCOc1ccc(NC(=O)Nc2ccc3snnc3c2)cc1	·	·	?	-6.5%	5.01µM*[quencher]
CN(C)c1ccc(NC(=O)c2cccc(C(=O)Nc3ccc(N(C)C)cc3)n2)cc1	-7.0	-18.7%	6.3%	15.8µM*	?
C=CCn1c(/N=C/c2ccc(N(C)C)cc2)nc2ccccc21	-1.0	-1.6%	2.3%	1.1%	-2.8%
O=C1c2ccccc2C(=O)C1c1nccc2ccccc12	-5.5	0.2%	-8.2%	1.41µM*	-18.2%
SMILES	FBPA coupling cs	JMJD2E inh	Tau FP inhib	Tau fibril ThT	Tau fluor counter
N#Cc1c(Nc2cccc(F)c2)sc(C(=O)c2ccc(Cl)cc2)c1N	·	·	?	28.2µM*	?
Cc1cc(C(=O)CSc2nnnn2-c2ccccc2)c(C)n1-c1ccc2c(c1)OCO2	0.3	1.5%	-0.8%	?	?
CCc1ccccc1NS(=O)(=O)c1ccc2[nH]cc(C(=O)NCC3CCCO3)c(=O)c2c1 (configuration not stated)	3.5	?	?	-4.5%	?
COc1ccc(Cn2c(CO)cnc2SCc2cccc(C)c2)cc1	·	·	1.0%	-11.1%	-4.0%
CCN(CC)c1ccc(/C=N/NC(=O)c2ccc3nc[nH]c3c2)cc1	0.3	?	6.8%	2.82µM*	?
Cc1ccc2nc(/C(C#N)=C/c3ccc(-c4cccc([N+](=O)[O-])c4)o3)[nH]c2c1	-1.5	-0.6%	-4.8%	1.41µM*	?
COc1ccc(Nc2cc(C(=O)NCCCN(C)C3CCCCC3)c3ccccc3n2)cc1	·	·	?	?	11.2µM*[quencher]
C[C@@H]1O[C@@H](Oc2c(-c3cc(O)c(O)c(O)c3)oc3cc(O)cc(O)c3c2=O)[C@H](O)[C@H](O)[C@H]1O	-7.3	2.24µM*	?	?	?
CCOC(=O)N1CCN(Cc2nc3cc(NC(=O)c4ccccc4Cl)ccc3n2C(C)C)CC1	·	·	3.3%	-0.8%	1.0%
c1cncc(CNc2nc(-c3ccoc3)nc3ccccc23)c1	-1.1	?	?	28.2µM*	?
Nc1cc(=O)[nH]c(SCc2cccc3ccccc23)n1	4.0	·	·	·	·
CC#CCN1c2ccccc2[C@]23C[C@@H](C(=O)OC)N(S(=O)(=O)c4ccc(C#N)cc4)C2=NC(C(=O)OC)=C(C(=O)OC)[C@H]13	-1.1	-3.0%[11.4 µM]	-0.2%[11.6 µM]	1.9%[11.5 µM]	-3.7%[11.6 µM]
Cc1cccc(N2CCN(C(=O)c3cccc(-n4c(C)nc5cccnc54)c3)CC2)c1C	·	·	1.6%	-12.5%	-17.3%
Cc1nn2c(=O)cc(COC(=O)c3ccc(NC(=O)COc4ccc(Cl)cc4)cc3)nc2s1	·	·	-9.5%	-1.5%	-1.4%
O=c1ccn(-c2cccc(C(F)(F)F)c2)nc1-c1ccn(-c2ccccc2F)n1	-43.4*	0.3%	1.9%	3.3%	-4.5%
COc1ccc(CN2CCNC(=O)C2CC(=O)N2CCCCO2)cc1OC (configuration not stated)	-30.1*	-2.1%	5.2%	-11.9%	6.2%
Cc1ccccc1CNC(=O)c1cc2cc(S(=O)(=O)N3CCCCC3)ccc2n1C	·	·	-5.6%	3.3%	-16.4%
CC(=O)c1cc(-c2ccc(F)cc2)n(CCC(=O)Nc2nc3c(C)cccc3s2)c1C	·	·	-5.2%	9.8%	-2.0%
COc1ccc(NC(=O)CSc2nc3nc(C)c(Cc4ccccc4Cl)c(C)n3n2)cc1OC	·	·	5.2%	-17.1%	-27.8%
Cc1oc2ccc(O)cc2c1C(=O)c1ccc([N+](=O)[O-])cc1	-13.9	8.5%	12.6%	-13.1%	-25.2%
Cc1ccc(C)c(N2CCN(C(=O)c3ccc(-c4nc(COc5ccccc5)c(C)o4)cc3)CC2)c1	·	·	5.2%	?	-9.1%
COc1ccc(C(=O)C(C)Oc2cccc(NC(=O)c3cccc([N+](=O)[O-])c3)c2)cc1 (configuration not stated)	0.3	6.6%	-2.5%	-10.9%	3.55µM*[quencher]

Assay outcomes deposited in PubChem BioAssay by National Center for Advancing Translational Sciences (NCATS).
